Screening results: PubChem, Broad Institute
NOMO-1 viab: STK33 inhibitor candidate reducing NOMO-1 cell viability; NOMO-1 AML viability, CellTiter-Glo luminescence, 72 h; inhibition, % (no concentration beside the values); actives 7.5% (n = 37,000); AID 2330; in the data active = inhibition above about 80%; inconclusive = no clear call, values can overlap the other calls
STK33 inh: human STK33 kinase inhibition; ADP-Glo luminescence, MBP substrate; inhibition, % at 12.5 µM; AID 2322; actives 0.44% (n = 27,000); Q9BYT3; in the data active = inhibition above about 20%; inconclusive = no clear call, values can overlap the other calls
Target sequence (Q9BYT3 whole entry, looked up): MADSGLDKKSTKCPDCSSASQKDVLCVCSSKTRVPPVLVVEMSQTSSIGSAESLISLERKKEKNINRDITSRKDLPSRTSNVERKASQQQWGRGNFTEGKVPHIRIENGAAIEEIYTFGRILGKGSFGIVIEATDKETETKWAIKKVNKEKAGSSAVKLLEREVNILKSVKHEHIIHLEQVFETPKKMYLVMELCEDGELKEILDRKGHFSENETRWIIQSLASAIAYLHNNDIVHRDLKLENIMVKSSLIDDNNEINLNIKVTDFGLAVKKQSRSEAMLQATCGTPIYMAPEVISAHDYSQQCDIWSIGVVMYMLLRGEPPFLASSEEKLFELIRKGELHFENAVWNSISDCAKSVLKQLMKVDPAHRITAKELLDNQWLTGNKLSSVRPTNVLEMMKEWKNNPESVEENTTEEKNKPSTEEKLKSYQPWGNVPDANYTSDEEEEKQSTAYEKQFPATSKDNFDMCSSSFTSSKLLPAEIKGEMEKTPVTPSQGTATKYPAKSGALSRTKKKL
PD-1 reversal: activators reversing PD-1 mediated T-cell inhibition; primary human CD4 T cells, PD-L1 beads, CellTiter-Glo 96 h; activation, % (concentration not given with the values); 29,000 tested, under 10 active; call rule not given here;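 also: 0% = median vehicle wells and 100% = positive control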
Active calls of the source: *; ! = a repeat was not active. Shown is part of a subset that was picked to be rich in hits.

`Cc1[nH]c2ccccc2c1C(O)c1cccnc1` (stereo not drawn) gave NOMO-1 viab 33 and PD-1 reversal -12.
Screening CC(C)C(NC=O)C(=O)N1CCC2Oc3ccc(cc3)/C=C\NC(=O)C(Cc3ccccc3)NC(=O)C21 (stereo not drawn) returned STK33 inh -8.
`COC(=O)c1ccccc1NC(=O)CN(c1ccc(F)cc1)S(C)(=O)=O` gave NOMO-1 viab -5, STK33 inh -3 and PD-1 reversal 1.
`CSc1ccccc1NC(=O)CN(C)S(=O)(=O)c1ccc(Cl)cc1` gave NOMO-1 viab 1, STK33 inh 2 and PD-1 reversal 0.
C[C@H](CO)N1C[C@H](C)[C@H](CN(C)C(=O)Nc2ccc(F)cc2)Oc2ccc(NC(=O)Nc3ccc(C(F)(F)F)cc3)cc2CC1=O was read as NOMO-1 viab 45.
`CC(C)c1ccc(NC(=O)CN(C)S(=O)(=O)c2ccc3ccccc3c2)cc1` gave NOMO-1 viab -9, STK33 inh -1 and PD-1 reversal 1.
For Cc1ccc(C)n1-c1ccc(C(=O)OCC(=O)c2ccc(Cl)cc2)cc1 the results were NOMO-1 viab 121* and PD-1 reversal -1.
`COc1c(CCC(=O)O)c(O[C@@H]2O[C@H](CO)[C@@H](O)[C@H](O)[C@H]2O)cc2occc12` gave STK33 inh -8.
For C[C@H](CO)N1C[C@H](C)[C@H](CN(C)Cc2ccc(C(F)(F)F)cc2)Oc2ccc(NS(=O)(=O)c3ccc(F)cc3)cc2C1=O the results were NOMO-1 viab 1, STK33 inh 4 and PD-1 reversal 0.
Screening COc1ccc(CN(C)C[C@H]2Oc3c(NC(=O)Nc4ccc(C(F)(F)F)cc4)cccc3C(=O)N([C@H](C)CO)C[C@H]2C)cc1 returned NOMO-1 viab 95* and PD-1 reversal -5.
Screening FC(F)(F)C1(C(F)(F)F)N=C(c2ccccc2)OC(N2CCCCC2)=N1 returned NOMO-1 viab 51 and PD-1 reversal 1.
COc1ccc(CN(C)C[C@@H]2Oc3ccc(NS(=O)(=O)c4ccc(OC)cc4)cc3CC(=O)N([C@H](C)CO)C[C@@H]2C)cc1 was read as NOMO-1 viab 45, STK33 inh 1 and PD-1 reversal 2.
C[C@H]1CN([C@@H](C)CO)C(=O)Cc2cc(NC(=O)Nc3ccc(C(F)(F)F)cc3)ccc2O[C@H]1CN(C)S(=O)(=O)c1ccc(F)cc1 was read as NOMO-1 viab 115*, STK33 inh -1 and PD-1 reversal -3.
Screening CC(C)(C)NC(=O)C[n+]1cccc(/C=N/O)c1 returned NOMO-1 viab 2 and PD-1 reversal 1.
For COc1ccc(NC(=O)Nc2cccc3c2O[C@H](CN(C)Cc2ccc(Oc4ccccc4)cc2)[C@H](C)CN([C@@H](C)CO)C3=O)cc1 the results were NOMO-1 viab 113* and PD-1 reversal -4.
For COc1cc(/C=C2\Oc3cc(O)ccc3C2=O)ccc1O the results were NOMO-1 viab -2, STK33 inh 78* and PD-1 reversal 2.
CCc1ccc(CCC(=O)Nc2cc(Cl)ccc2Cl)o1 was read as NOMO-1 viab 34 and STK33 inh -1.
C[C@@H]1CN([C@@H](C)CO)C(=O)c2cc(NC(=O)Nc3ccccc3)ccc2O[C@H]1CN(C)Cc1ccc(Cl)c(Cl)c1 was read as NOMO-1 viab 124* and PD-1 reversal 1.
Screening CCc1ccccc1NC(=O)CSc1nc2ccc(C(=O)c3ccccc3)cc2[nH]1 returned NOMO-1 viab 12, STK33 inh 2 and PD-1 reversal 1.
C[C@@H]1CN([C@H](C)CO)C(=O)Cc2cc(NC(=O)NC3CCCCC3)ccc2O[C@H]1CN(C)Cc1ccncc1 was read as NOMO-1 viab 6, STK33 inh 2 and PD-1 reversal 2.
Screening COC(=O)c1ccccc1NC(=O)CSc1n[nH]c(-c2ccccc2Cl)n1 returned NOMO-1 viab 26, STK33 inh 0 and PD-1 reversal -1.
For C[C@H](CO)N1C[C@H](C)[C@H](CN(C)Cc2ccccc2)Oc2c(NC(=O)Nc3ccc(F)cc3)cccc2C1=O the results were NOMO-1 viab 63 and PD-1 reversal -1.
Screening C[C@H]1CN([C@@H](C)CO)C(=O)c2cc(NC(=O)Nc3ccc(F)cc3)ccc2O[C@@H]1CN(C)S(=O)(=O)c1cccs1 returned NOMO-1 viab 25, STK33 inh 5 and PD-1 reversal -2.
For OC(COc1ccc(Nc2ccccc2)cc1)COc1ccc(Nc2ccccc2)cc1 the results were NOMO-1 viab 103* and PD-1 reversal 3.
C[C@H](CO)N1C[C@H](C)[C@H](CN(C)Cc2ccc(Cl)c(Cl)c2)Oc2ccc(NS(C)(=O)=O)cc2C1=O was read as NOMO-1 viab 17, STK33 inh -2 and PD-1 reversal 2.
Screening C[C@@H]1CN([C@@H](C)CO)C(=O)c2cc(NC(=O)Nc3ccc4c(c3)OCO4)ccc2O[C@H]1CN(C)Cc1ccccc1 returned NOMO-1 viab 34.
For Cc1cc(NC(=O)CSc2nnc(-c3ccccc3)n2-c2ccc(F)cc2)ccc1Br the results were NOMO-1 viab 5, STK33 inh -5 and PD-1 reversal 0.
`C[C@@H]1CN([C@@H](C)CO)C(=O)Cc2cc(NC(=O)Cc3cn(C)c4ccccc34)ccc2O[C@@H]1CN(C)Cc1ccc(-c2ccccc2)cc1` gave NOMO-1 viab 40, STK33 inh 2 and PD-1 reversal -3.
`CC1(C)C(=O)C=C[C@@]2(C)C1C=C[C@]1(C)C2CC[C@@]2(C)[C@H](c3ccoc3)OC(=O)C3OC321` (stereo partly drawn) gave NOMO-1 viab 107* and STK33 inh 8.
Screening C[C@@H]1CN([C@H](C)CO)C(=O)c2cc(NC(=O)Nc3ccccc3)ccc2O[C@@H]1CN(C)Cc1ccncc1 returned NOMO-1 viab -5 and PD-1 reversal 0.
Screening COc1ccc(C(=O)N2c3ccccc3CCc3ccccc32)cc1 returned NOMO-1 viab 104* and PD-1 reversal -2.
`COC1CC(O[C@H]2CC[C@]3(C)C4CC[C@@]5(C)C(=O)[C@]4(CC[C@@H]3C2)CC[C@@H]5C2=CC(=O)OC2)OC(C)C1OC1OC(COC2OC(CO)C(O)C(O)C2O)C(O)C(O)C1O` (stereo partly drawn) gave NOMO-1 viab 111*, STK33 inh 1 and PD-1 reversal 1.
COC(=O)C1=C(C)NC(C)=C(C(=O)OCCN(C)Cc2ccccc2)C1c1cccc([N+](=O)[O-])c1 (stereo not drawn) was read as NOMO-1 viab 142*!, STK33 inh 2 and PD-1 reversal -10.
For Cc1nc(SCCC(=O)Nc2ccccc2C#N)nc2cc3c(cc12)CCC3 the results were NOMO-1 viab 3 and STK33 inh 1.
C[C@H]1CN([C@@H](C)CO)C(=O)Cc2cc(NC(=O)CCC(F)(F)F)ccc2O[C@@H]1CN(C)S(=O)(=O)c1ccc(F)cc1 was read as NOMO-1 viab 16 and STK33 inh 0.
Screening CCN(CC)C(=O)c1cccc(Cl)c1 returned NOMO-1 viab 8 and PD-1 reversal 0.
For C[C@@H]1CN([C@@H](C)CO)C(=O)c2cccc(NC(=O)Nc3ccccc3)c2O[C@@H]1CN(C)C(=O)Nc1cccc2ccccc12 the results were NOMO-1 viab 106* and PD-1 reversal 1.
O=c1c(-c2c(O)cc(O)c3c(=O)cc(-c4ccc(O)cc4)oc23)c(-c2ccc(O)cc2)oc2cc(O)cc(O)c12 was read as NOMO-1 viab 13, STK33 inh 3 and PD-1 reversal 0.
